From PubChem
PP5 primary – inhibitors of human protein phosphatase 5 (PP5); P53041; purified PP5c, OMFP substrate fluorescence; inhibition, % at 6.7 µM; actives 0.18% (n = 320,000); AID 1987;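 active = inhibition above the campaign's mean inhibition across all tested compounds plus 3 SD, cut at about 9.5% in these data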;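 note: 0% = DMSO only and 100% = 100 µM cantharidin control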
Target sequence (P53041 whole entry, looked up): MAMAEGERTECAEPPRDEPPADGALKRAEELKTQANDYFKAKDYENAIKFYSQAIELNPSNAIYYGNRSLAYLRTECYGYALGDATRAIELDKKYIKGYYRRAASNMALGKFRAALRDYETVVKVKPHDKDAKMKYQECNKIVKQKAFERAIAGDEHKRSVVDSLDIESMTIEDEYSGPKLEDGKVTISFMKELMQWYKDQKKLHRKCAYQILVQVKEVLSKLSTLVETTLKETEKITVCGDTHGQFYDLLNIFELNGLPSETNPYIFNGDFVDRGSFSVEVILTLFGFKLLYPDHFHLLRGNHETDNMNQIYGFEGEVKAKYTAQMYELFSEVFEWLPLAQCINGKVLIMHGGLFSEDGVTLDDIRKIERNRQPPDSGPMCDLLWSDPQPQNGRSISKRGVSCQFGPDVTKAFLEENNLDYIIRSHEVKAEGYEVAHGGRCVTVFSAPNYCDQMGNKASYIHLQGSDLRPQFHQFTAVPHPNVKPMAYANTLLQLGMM
PP1 inh – counter-screen for PP5 inhibitors: inhibitors of human PP1-alpha; P62136; purified PP1alpha, OMFP fluorescence; inhibition, % at 6.7 µM; actives 0.9% (n = 320,000);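 active = inhibition above the mean inhibition of all tested compounds plus 3 SD, computed separately for each screening campaign, cut at about 15% in these data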
SKKanGAS inh – inhibitors of SKKanGAS S. pyogenes growth in kanamycin (SK-promoter or general growth effect) | AID 1662 | actives 1.3% (n = 300,000) | BacTiter-Glo, 6 h | inhibition, % at 7.5 µM;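 active = mean replicate score, as percent of positive control median, at least 50; inconclusive = mean below 50 but one replicate at or above 50; inactive = mean and every replicate below 50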;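 note: strain carries kanamycin resistance gene driven by streptokinase promoter and grows in 40 µg/ml kanamycin; loss of luminescence reflects streptokinase promoter inhibition or plain growth inhibition; 0% = median of DMSO wells and 100% = positive control at its reference dose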
CSC inhib – cancer stem cell inhibition; inhibition, % at 7.5 µM; actives 1.1% (n = 300,000); cancer stem cell-like cells viability, luminescence; in the data active = inhibition above about 75%; inconclusive = no clear call, values can overlap the other calls; tested in HMLE shEcad cells
Beta cell apopt – blocks beta cell apoptosis; INS-1E cytokine-induced death, ATP luminescence, 48 h; percent of positive-control rescue, neutral wells zero; protection from apoptosis, % (test concentration not listed); actives 0.8% (n = 300,000); AID 435005;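 active = Every replicate reaches about 75%, or at least half do and their mean reaches it too, limit read from the data; inconclusive = At least half of replicates reach the limit but their mean does not; inactive = Under half of replicates reach the limit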;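 note: 0% = cytokine-treated negative control wells and 100% = positive control rescue; higher means more ATP so stronger rescue from cytokine killing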
PP1 confirm – human PP1 phosphatase inhibition, confirmation. shares compounds with PP1 inh. AID 2358. purified PP1alpha, OMFP substrate fluorescence. actives 52% (n = 1,900). inhibition, % at 6.7 µM;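 active = mean PP1 inhibition above a set limit taken from the earlier primary screen, cut at about 15% in these data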
PP5 inh counter – counter-screen for PP1 inhibitors: human PP5 phosphatase inhibition; actives 4% (n = 1,900); inhibition, % at 6.7 µM; purified PP5c, OMFP fluorescence; shares compounds with PP1 inh;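 active = mean PP5 inhibition over triplicate wells above about 9.5% taken from the earlier PP1 screen, limit read from the data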
* hit, by the source's call; ? = inconclusive; / = no result given. A selection: hits, their analogues and other compounds. The true share with any hit is near 3.1%.

SMILES	PP5 primary	PP1 inh	SKKanGAS inh	CSC inhib	Beta cell apopt	PP1 confirm	PP5 inh counter
O=C(O)C1=NN(c2ccccc2)C(=O)C1	-3	29*	5	-15	-4	-3	-4
CCCCCCN(C(=O)CCCCCN1C(=O)NC(c2ccc(-c3ccccc3)cc2)C(C(=O)OCc2ccccc2)=C1C)C(C(=O)NCCCC)c1ccc(OCC(=O)OC)cc1 (stereo not given)	-1	30*	19	-2	-6	20*	-2
COc1ccc(/C=C/c2ccc3c(Br)ccc(O)c3n2)cc1	1	22*	85*	89*	36	19*	-6
Cc1ccc(S(=O)(=O)N2CCN(CCOc3c(Cl)cccc3Cl)CC2)cc1C	2	-3	/	/	0	/	/
CCOC(=O)CS(=O)(=O)c1ccccc1	1	-4	0	-6	/	/	/
COC(=O)c1ccccc1OCCCN(C)C	0	-4	-5	/	-6	/	/
COc1cc(OC)cc(C(=O)N[C@H](C(=O)OCC(=O)c2ccc(C)c([N+](=O)[O-])c2)C(C)C)c1	/	/	/	-1	0	/	/
Cc1nnsc1C(=O)NNC(=O)c1cccc2ccccc12	0	-1	-5	-8	-7	/	/
CCc1nc2ccccc2c(=O)n1NC(=O)c1c(O)c2cccc3c2n(c1=O)CCC3	3	-6	46	31	-5	/	/
CC(C)[C@H](NC(=O)c1ccccc1Cl)C(=O)Nc1nc(-c2ccccn2)cs1	3	18*	79*	17	32	27*	0
COc1nc(-c2ccccc2)ccc1-c1noc(COc2ccccc2)n1	1	19*	-9	28	/	15	-1
CCc1nc2ccc(C(=O)N3CCN(c4cccc(C(F)(F)F)c4)CC3)cc2nc1CC	5	5	19	-1	0	/	/
O=C1/C(=C\c2cccnc2)Sc2ccccc21	3	19*	6	13	2	16*	-3
COc1cccc(-n2c(CN3CCN(c4ccccc4)CC3)nc3ccc([N+](=O)[O-])cc3c2=O)c1	-3	-5	14	-5	0	/	/
CCOc1cc2c(C#N)c(N3CCCC3)nc(N)c2c(N)n1	1	1	9	-27	0	/	/
COc1ccccc1NC(=O)C(=O)N/N=C(\C)CC(=O)Nc1ccc(OCc2ccccc2)cc1	4	19*	2	-2	5	24*	-2
Cc1cccc(/C=N/NC(=O)Cn2nnnc2N)n1	-2	-5	-5	-23	0	/	/
O=c1cc(-c2ccccc2)nc2c(-c3ccccc3)c(C(F)(F)F)[nH]n12	2	33*	56*	90*	/	33*	0
CCn1cc(C(=O)O)c(=O)c2cc(F)c(N3CCN(S(=O)(=O)c4ccc(NC(C)=O)cc4)CC3)cc21	5	42*	53*	-29	-1	32*	-5
CCC(C)NC(=O)CNC(=S)N(Cc1ccccc1F)C1CCCCC1 (stereo not given)	3	-4	3	1	-5	/	/
Cc1cccc(NC(=O)CSCC(=O)N(C)CCOc2ccc(Cl)cc2)c1	0	-2	-2	-7	/	/	/
NC(=O)c1cc([N+](=O)[O-])ccc1NCc1ccc(N)cc1	0	-3	/	6	7	/	/
COc1ccc(Sc2nc(-c3ccccn3)ncc2OC)cc1	6	57*	11	-7	90*	56*	-1
Oc1ccc(Br)cc1/C=N/Nc1nc(N2CCCCC2)nc(N2CCOCC2)n1	-1	2	?	2	7	/	/
CCOC(=O)c1c(C(F)(F)F)cc(-c2ccc(F)cc2)nc1C	1	2	-8	5	3	/	/
SMILES	PP5 primary	PP1 inh	SKKanGAS inh	CSC inhib	Beta cell apopt	PP1 confirm	PP5 inh counter
CSc1ccc(CCNC(=O)c2cc(-c3ccccc3)c(N3CCOCC3)s2)cc1	3	13	6	10	12	/	/
CCCCN(C(=O)c1ccc2c(c1)OCCO2)c1c(N)n(CC(C)C)c(=O)[nH]c1=O	1	-2	11	1	-5	/	/
COc1ccccc1/C=N/NC(=O)c1ccc(C)nc1	1	1	-5	-4	-2	/	/
NS(=O)(=O)c1cc2c(cc1Cl)NC(Cc1ccccc1)NS2(=O)=O (stereo not given)	1	-3	-4	-4	-1	/	/
COc1cccc(-c2cc(N)nn2C(=O)Nc2ccc(Cl)cc2)c1	3	23*	0	65	-3	17*	7
Cc1cccc(N2CCN(S(=O)(=O)c3ccc(S(=O)(=O)N4CCCC4)cc3)CC2)c1C	0	-2	1	/	-4	/	/
CC(C)Oc1ccc(Cc2cnc(N)nc2N)cc1	2	-3	20	-1	/	/	/
CCC(C)(C)c1ccc(OCCCC[n+]2ccc(C)cc2)c(C(C)(C)CC)c1	2	21*	18	106*	115*	-6	0
CN(CC(O)CON=C1c2ccccc2-c2ccccc21)S(=O)(=O)c1ccc(Br)cc1 (stereo not given)	3	41*	27	98*	8	-2	-2
Cc1ccc(CN2C(=O)C3CCCN3c3ccc(C#N)cc32)cc1 (stereo not given)	4	18*	-8	-12	-1	13	-2
Cc1cc(C)c(S(=O)(=O)c2ccccc2C(C)C)c(=O)[nH]1	/	/	-1	-3	1	/	/
Cc1ccc2c(c1)oc(=O)n2CC(=O)c1ccccc1	0	0	5	-8	-2	/	/
C(=N\Nc1nc(-c2cccnc2)nc2ccccc12)/c1ccccc1	3	5	10	-8	-3	/	/
Cc1ccc(C)c(S(=O)(=O)N2CCN(c3nc(-c4cccnc4)nc4ccccc34)CC2)c1	2	19*	/	/	3	18*	1
Cc1cc2c(cc1S(=O)(=O)N1CCN(c3cccc(C)c3C)CC1)OCC(=O)N2	1	5	7	4	-3	/	/
COc1ccc(-c2cc3nnc(-c4ccccc4)nc3s2)cc1	0	-2	4	10	14	/	/
Cc1cc(NC(=O)c2cc([N+](=O)[O-])ccc2Cl)no1	0	-5	-1	-11	-11	/	/
CC1(OC(=O)c2cccs2)C(=O)C=C2C=C(c3ccc(C#N)cc3)OC=C2C1=O (stereo not given)	3	21*	20	-9	-3	10	-1
O=C(O)c1ccc(S(=O)(=O)NCC2CCCCC2)cc1	/	/	9	1	-3	/	/
N#Cc1c(SCC(=O)Nc2nc3ccccc3s2)sc2c(O)cc(=O)[nH]c12	1	19*	/	-6	4	1	-3
CC(C)N1CCC(N2CCN(Cc3ccc(-c4ccc(Cl)cc4)o3)CC2CCO)CC1 (stereo not given)	2	-4	-3	-5	2	/	/
